Measurements as given in paper PMC7819943, “Rice protein-binding microarrays: a tool to detect cis-acting elements near promoter regions in rice”.
Over roughly 68,000 sequences, “fluorescence intensity (a.u.)” has its median near 9,100; the highest 2% begin near 16,000. The full list was thinned out, with the highest values kept by preference.

molecular target: OsWRKY34 (Oryza sativa, UniProt Q0JBA9 1-250); experiment: protein-binding microarray (RPBM); PBS, 2% BSA, 51.3 ng/ul salmon testes DNA, 50 uM zinc acetate, 200 nM TF, 25 C, 1 h; high values mean tight binding; conditions: protein: recombinant; tags: N-terminal polyhistidine and DsRed monomer fusion (pET32a); label: CyDye5-dUTP incorporated in the synthesized complementary strand; 3' TTTTT single-stranded linker to array surface; dsDNA, one strand shown
Sequence (Q0JBA9 entry or part of it): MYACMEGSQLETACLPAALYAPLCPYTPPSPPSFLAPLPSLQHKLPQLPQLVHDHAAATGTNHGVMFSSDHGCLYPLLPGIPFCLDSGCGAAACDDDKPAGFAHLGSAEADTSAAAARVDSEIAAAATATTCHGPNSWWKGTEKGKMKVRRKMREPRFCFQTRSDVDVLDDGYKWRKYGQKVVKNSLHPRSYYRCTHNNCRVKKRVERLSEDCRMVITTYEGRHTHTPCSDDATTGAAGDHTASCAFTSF
Method in brief: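 The binding signal is fluorescence intensity per feature, in arbitrary units, read on an Axon 4000B scanner. Polyhistidine- and DsRed-tagged transcription factors (N-terminal fusions) from E. coli BL21-CodonPlus were purified on Ni–NTA and applied at 200 nM for 1 h at 25 °C to a double-stranded, BSA-blocked custom Agilent array in buffer with 50 µM zinc acetate.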

Question: Which binding signal does the source give for “CATGGAGGGAGGGAGGGAGGCGGAAGCGGAGGCGTGGGAGCGGAGTCACCTAGTGCAG” here?
Answer: 9980 fluorescence intensity (a.u.)

Question: For “GGGGAGGCGAGGCGGCGAGGTTATAAAAACGGTGGGGTGGCGGAGTCACCTAGTGCAG”, which binding signal is on record?
Answer: 12200 fluorescence intensity (a.u.)

Question: “TTTCTTCCATACTGAAATGTGTATCTTAGCTACTGAAGCTCGGAGTCACCTAGTGCAG” was tested. Which binding signal did it give?
Answer: 8440 fluorescence intensity (a.u.)

Question: With “CCAATTTTTTTTTCTCCTTTTGCTTTTTTTCATCAAGAACCGGAGTCACCTAGTGCAG” as the sequence, how does the binding signal read?
Answer: 8740 fluorescence intensity (a.u.)

Question: “TATACAATTGCCTTACCTGTCCCCACCTGTCACATGCCTCCGGAGTCACCTAGTGCAG” was tested. Which binding signal did it give?
Answer: 9460 fluorescence intensity (a.u.)

Question: With “CAAACTTCTAATTTTTCCGTCACATCAAATGTTTGGATATCGGAGTCACCTAGTGCAG” as the sequence, how does the binding signal read?
Answer: 34900 fluorescence intensity (a.u.)

Question: “CTCACCTACCGCATCTGTGTTCCTTTTGCTTTCTTTCTTTCGGAGTCACCTAGTGCAG” was tested. Which binding signal did it give?
Answer: 18100 fluorescence intensity (a.u.)

Question: “CATCCGTATTTTAATGTATGACACCGTTGACTTTTCGACTCGGAGTCACCTAGTGCAG” was tested. Which binding signal did it give?
Answer: 19100 fluorescence intensity (a.u.)

Question: For “CACCGTTAACTTTTTATTACGTATTTGACCATTTGTCTTACGGAGTCACCTAGTGCAG”, which binding signal is on record?
Answer: 10200 fluorescence intensity (a.u.)

Question: How did the binding signal turn out when “GGAGTGTTTCTGTTGTTGCATGTGATGAGTGCATTATCATCGGAGTCACCTAGTGCAG” was run?
Answer: 11000 fluorescence intensity (a.u.)

Question: For “TTTTAACATTTTTCTTGCACTGTTTGACCATTCGTCTTATCGGAGTCACCTAGTGCAG”, which binding signal is on record?
Answer: 10400 fluorescence intensity (a.u.)

Question: Which binding signal does the source give for “ATCGTACCATTATTCAAAATTTTAAATAGTTACATGTTCACGGAGTCACCTAGTGCAG” here?
Answer: 8120 fluorescence intensity (a.u.)

Question: Which binding signal does the source give for “ATTGTATTTCTATATGGACTCTGCTTTTTATTTTTCTCCGCGGAGTCACCTAGTGCAG” here?
Answer: 8930 fluorescence intensity (a.u.)

Question: Which binding signal does the source give for “TGGCTCCGCCACGTCCTCGTCGCCTGGAACTCGCTCGTCTCGGAGTCACCTAGTGCAG” here?
Answer: 8680 fluorescence intensity (a.u.)

Question: How did the binding signal turn out when “AGTGTCTGACACTACTTAAGAAACCATAGCAGTGCTAAAGCGGAGTCACCTAGTGCAG” was run?
Answer: 31200 fluorescence intensity (a.u.)

Question: How did the binding signal turn out when “TTTCTTTGTTGTCTCACTTTCCCTTTTTCCACTTCTTTTTCGGAGTCACCTAGTGCAG” was run?
Answer: 11700 fluorescence intensity (a.u.)

Question: “AGCCTTATCTCTTCATCGGTTCATCCGGTGCCTGTTGTCTCGGAGTCACCTAGTGCAG” was tested. Which binding signal did it give?
Answer: 8990 fluorescence intensity (a.u.)

Question: “TTTTTATATACCGGTAAATATCCGCTACCGTATTCGTTCCCGGAGTCACCTAGTGCAG” was tested. Which binding signal did it give?
Answer: 10200 fluorescence intensity (a.u.)

Question: How did the binding signal turn out when “GCTTGCAGGGCTTGGTTGTTTCTTCTTCCGTTTTTTTTTACGGAGTCACCTAGTGCAG” was run?
Answer: 13600 fluorescence intensity (a.u.)

Question: How did the binding signal turn out when “CTTGTGGATTTCGTTCGAGTTCTTGTGGTTTTGGATCGGGCGGAGTCACCTAGTGCAG” was run?
Answer: 9590 fluorescence intensity (a.u.)

Question: For “TTCCAGTTAGCAACGCATTGAGCCATTTTTACATATTCTGCGGAGTCACCTAGTGCAG”, which binding signal is on record?
Answer: 57100 fluorescence intensity (a.u.)

Question: Which binding signal does the source give for “TTGGGTGGGATTTAAACAGGGTATTAGTGGATAATGATGTCGGAGTCACCTAGTGCAG” here?
Answer: 9570 fluorescence intensity (a.u.)

Question: “ATCTTATTAATTAATTCTTTGTGTTTCATATTATTCTAATCGGAGTCACCTAGTGCAG” was tested. Which binding signal did it give?
Answer: 10300 fluorescence intensity (a.u.)

Question: How did the binding signal turn out when “GTTATCAGCTTTTCTTTTTTTTTTGAAATTTCAGATTATTCGGAGTCACCTAGTGCAG” was run?
Answer: 8980 fluorescence intensity (a.u.)

Question: Which binding signal does the source give for “TTTCTTTCTTTCTTTCTTGGGATCTTTTCCTTCTTTTTTTCGGAGTCACCTAGTGCAG” here?
Answer: 12600 fluorescence intensity (a.u.)

Question: With “ATGGTTTTTCAGGGTTGGATTTATGTGTGGTCAGTTTAAACGGAGTCACCTAGTGCAG” as the sequence, how does the binding signal read?
Answer: 12000 fluorescence intensity (a.u.)

Question: With “CGTTTGACCGTTCGTCTTATTTGAAAATTTTTTATGCTTACGGAGTCACCTAGTGCAG” as the sequence, how does the binding signal read?
Answer: 10100 fluorescence intensity (a.u.)

Question: How did the binding signal turn out when “GAGACACCGACGCGTCACACCACCACGTCCGTTTCCGTACCGGAGTCACCTAGTGCAG” was run?
Answer: 8300 fluorescence intensity (a.u.)

Question: With “TTCCGTTTCTGTTCCGTTTGGTTTTTCCTTGTTCTTTCGGCGGAGTCACCTAGTGCAG” as the sequence, how does the binding signal read?
Answer: 12900 fluorescence intensity (a.u.)

Question: Which binding signal does the source give for “AATGTTCAAAATTGTGCAATCAAGGTCTTACGGCAGTATACGGAGTCACCTAGTGCAG” here?
Answer: 8120 fluorescence intensity (a.u.)

Question: With “GACATTACGGGCCCACAAGTACGCGTCCCCACCAGCCATACGGAGTCACCTAGTGCAG” as the sequence, how does the binding signal read?
Answer: 8490 fluorescence intensity (a.u.)

Question: Which binding signal does the source give for “CTACCCTATGCTATGAGACCGCTCTTATTCCGGGGTTTAACGGAGTCACCTAGTGCAG” here?
Answer: 9760 fluorescence intensity (a.u.)

Question: How did the binding signal turn out when “TCGGCTTGGTGGGGCTGGAGAACGTCTTTTCTCAATTGTGCGGAGTCACCTAGTGCAG” was run?
Answer: 22000 fluorescence intensity (a.u.)

Question: “CGAGGGAGAGGGGAGAGGGGAGTGCGGCGGGTGAGGCGGGCGGAGTCACCTAGTGCAG” was tested. Which binding signal did it give?
Answer: 9650 fluorescence intensity (a.u.)

Question: Which binding signal does the source give for “CTACTATACGTCGATGGGGAGGGAGGGAGGGTGGCTGTAGCGGAGTCACCTAGTGCAG” here?
Answer: 26400 fluorescence intensity (a.u.)

Question: With “TATTCTTTCTCACGTAACGATTTTTTTTCATCATTAAGTTCGGAGTCACCTAGTGCAG” as the sequence, how does the binding signal read?
Answer: 8230 fluorescence intensity (a.u.)

Question: “GGTAAAATATGTGCTAAAAAGTCAACGGTGTCAAACATTTCGGAGTCACCTAGTGCAG” was tested. Which binding signal did it give?
Answer: 14400 fluorescence intensity (a.u.)

Question: Which binding signal does the source give for “ATTGTATTCCTACTTGGACTCTTATTTTCTTTTCTAATTTCGGAGTCACCTAGTGCAG” here?
Answer: 10300 fluorescence intensity (a.u.)

Question: For “CATTAGACCCTGAGGTTTTTGACTAGGCAGCCCACTTGTCCGGAGTCACCTAGTGCAG”, which binding signal is on record?
Answer: 9040 fluorescence intensity (a.u.)

Question: For “TAGATGACGCCGTTGATTTTTTTCTCACATATTTGACCATCGGAGTCACCTAGTGCAG”, which binding signal is on record?
Answer: 10700 fluorescence intensity (a.u.)

Question: “AAAATGTTGTTTTTTTCTTCACTTTTGTTTTCCTTTTTTTCGGAGTCACCTAGTGCAG” was tested. Which binding signal did it give?
Answer: 9300 fluorescence intensity (a.u.)

Question: With “CACTTCTTTTCTCTATGGCGGCATCTGAATCTATGTGGATCGGAGTCACCTAGTGCAG” as the sequence, how does the binding signal read?
Answer: 9450 fluorescence intensity (a.u.)

Question: Which binding signal does the source give for “TCAACACAGCAACGTTTCACTTTCATATCATCTGATTATTCGGAGTCACCTAGTGCAG” here?
Answer: 8470 fluorescence intensity (a.u.)

Question: How did the binding signal turn out when “AACTTCAGTCCTTTTCCATCACATCAACCTGTCATATACACGGAGTCACCTAGTGCAG” was run?
Answer: 8220 fluorescence intensity (a.u.)

Question: How did the binding signal turn out when “GGTTGGGTGGAGGGTATTACAGTCTTTTTGCTTTTGTATTCGGAGTCACCTAGTGCAG” was run?
Answer: 36600 fluorescence intensity (a.u.)

Question: How did the binding signal turn out when “ACGCCATTGACTTTTTAGCAGATGTTTGACCGTTCGTTTTCGGAGTCACCTAGTGCAG” was run?
Answer: 20700 fluorescence intensity (a.u.)

Question: With “TAGTCCGTTCTGTTGTCATCTACTACTCTTGTTTGTGTTTCGGAGTCACCTAGTGCAG” as the sequence, how does the binding signal read?
Answer: 16100 fluorescence intensity (a.u.)

Question: “AATATTTTTTTGAGGTTTTTTGTTGCGTTTAAAATTCAAACGGAGTCACCTAGTGCAG” was tested. Which binding signal did it give?
Answer: 8110 fluorescence intensity (a.u.)

Question: Which binding signal does the source give for “CTTCGTTCGTTGGATTCGCTCTCGCGCGCCGCCGCCGCCGCGGAGTCACCTAGTGCAG” here?
Answer: 11200 fluorescence intensity (a.u.)

Question: “TCCGTCCATCCTCACTATCATTAGTACTACTGGTTCTTCTCGGAGTCACCTAGTGCAG” was tested. Which binding signal did it give?
Answer: 12200 fluorescence intensity (a.u.)

Question: With “TTTATACATGGTTTGTGTTTTTCTCACTTTGGGTTGGGGACGGAGTCACCTAGTGCAG” as the sequence, how does the binding signal read?
Answer: 18000 fluorescence intensity (a.u.)

Question: “CAAAGTTGTGTGTTGTGAAGTGTGAAGGAGAGCTCTATTTCGGAGTCACCTAGTGCAG” was tested. Which binding signal did it give?
Answer: 8610 fluorescence intensity (a.u.)

Question: With “TGAACGCTTCCCTGTGTTTGTGGTTACTGCCTTACTGGTTCGGAGTCACCTAGTGCAG” as the sequence, how does the binding signal read?
Answer: 9210 fluorescence intensity (a.u.)

Question: With “ATGCGTGTGGTTCTCCTGTCCGTTCTGTCATTTGGGTTTTCGGAGTCACCTAGTGCAG” as the sequence, how does the binding signal read?
Answer: 20000 fluorescence intensity (a.u.)

Question: “AACGCTATTTATTTTTTAAACATGTTTGATCGTTCGTCTTCGGAGTCACCTAGTGCAG” was tested. Which binding signal did it give?
Answer: 10200 fluorescence intensity (a.u.)
